In PubChem BioAssay AID1053124 (Broad Institute, 2014):
Results with a measured potency or affinity are listed apart. Values without a mark were called inactive.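 The calls were made as follows: active = cell killing whose fitted half-effect concentration is at most twice the top valid dose tested; inconclusive = flat curve with 30 to 70% killing, or a poor fit; inactive = effect in the rising direction, plus the rest.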

Assay: A549 cell cytotoxicity, dose response, cytotoxicity control, ATP luminescence, cherry-pick, set 2 (AID 1053124);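 also: 0% = neutral control wells and -100% = mitoxantrone 10 µM positive control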
Settings: A549 viability, ATP luminescence (CellTiter-Glo), 72 h; series mostly up to 26 µM; activity change, negative = cytotoxicity: at the top concentration

Compound | activity change, negative = cytotoxicity [%]
CNNC(=S)NC1CC2CC1C1C=CCC21 (configuration not stated) | -2.33
COc1cccc2c(=O)c3c(cnn3C)n(C)c12 | -8.72
CCc1ccccc1S(=O)(=O)Cc1ccc(C(=O)N2CCN(c3ccccc3OC)CC2)o1 | -6.17
O=C(COC(=O)c1cc(S(=O)(=O)N2CCCCC2)ccc1N1CCOCC1)c1ccccc1Cl | -6.29
COC(=O)C1=CN(Cc2ccc(OC)c(OC)c2)C=C(C(=O)OC)C1c1cccc(F)c1 | -8.27
O=C(NNc1cc(N2CCCC2)nc(N2CCCC2)n1)c1ccc([N+](=O)[O-])cc1 | -12.8
S=C(NCC1CCCO1)N1CCN(Cc2ccccc2Cl)CC1 (configuration not stated) | -0.535
COc1ccccc1/C=N/Nc1nc(C)cc(=O)[nH]1 | -3.73
CC1(C)CC(=O)C2=C(C1)OC(N)=C(C#N)[C@@H]2c1ccccc1[N+](=O)[O-] | -2.34
COc1cccc(N2CCN(C(=O)C3CCCN(S(=O)(=O)c4cnc[nH]4)C3)CC2)c1 (configuration not stated) | -0.022
COc1cc(C(c2c(C(=O)O)[nH]c3ccccc23)c2c(C(=O)O)[nH]c3ccccc23)ccc1OCc1ccccc1 | 2.4
O=C(Cc1csc(-c2ccccc2)n1)NCc1ccccc1F | 0.178
CN1CCc2c(sc(NC(=O)C3CCCCC3)c2C(N)=O)C1 | 1.99
COc1ccc(C2CC(c3cccs3)=NN2c2nc(C)c(C(C)=O)s2)cc1OC (configuration not stated) | -26.6
CCNc1nc2nc3ccc(C)cn3c(=O)c2cc1C(=O)NCC1CCCO1 (configuration not stated) | -13.3
Cc1ccc2c(c1)-c1c(cnn1CC(=O)Nc1ccccc1N1CCN(C)CC1)CO2 | -16.3
COCCn1c(=N)c(S(=O)(=O)c2ccc(F)cc2)cc2c(=O)n3ccccc3nc21 | 1.86
